An excerpt weighted towards active compounds, which were near 17% of everything screened.
DT40 TDP1 CPT – qHTS for Inhibitors of human tyrosyl-DNA phosphodiesterase 1 (TDP1): qHTS in cells in presence of CPT | AID 686979, 2013 | 420,000 tested, 12% active | Potency, µM (titrated, usually from 46.2 µM), most hits filed as inhibitors | chicken DT40 Tdp1-/-;hTDP1 cells + 20 nM CPT, ATP luminescence, 48 h; also: nearly all actives have a fitted effect of over 55% in size
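Chicken DT40 Tdp1-/- cells stably complemented with human TDP1 were seeded at 400 cells/well in medium containing 20 nM camptothecin, exposed to pin-transferred compounds, and grown at 37 °C for at least 48 hr. Viability was read as ATP luminescence.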
TDP1 inh – qHTS Assay for Inhibitors of Tyrosyl-DNA Phosphodiesterase (TDP1); 350,000 tested, 0.28% active; Tyrosyl-DNA phosphodiesterase 1 (Homo sapiens), Q9NUW8; Potency, µM (series often up to 130 µM), most hits filed as inhibitors; recombinant TDP1, AlphaScreen DNA substrate cleavage; also: nearly all actives have a fitted effect of over 40% in size
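Recombinant human Tdp1 (E. coli-expressed, 1 nM final) preincubated with compounds 15 min at room temperature, then 5'-biotin/3'-phosphotyrosine-FITC DNA substrate (15 nM final) added for 5 min. AlphaScreen beads (10 ug/ml final) added 10 min; cleavage lowers signal.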
TDP1 cell noCPT – qHTS for Inhibitors of human tyrosyl-DNA phosphodiesterase 1 (TDP1): qHTS in cells in absence of CPT; Potency, µM (doses to about 46.2 µM), actives largely listed as inhibitors; AID 686978, 2013; 420,000 tested, 15% active; DT40 Tdp1-/- hTDP1 cells, no CPT, ATP luminescence, 48 h; also: nearly all actives have a fitted effect of over 55% in size
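Growth kinetics read by CellTiter-Glo luminescence after ≥48 hr at 37 °C. Cells: DT40 Tdp1-/- stably carrying human TDP1, 400 per well, compound exposure in the absence of CPT (DMSO vehicle).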
ClpP mod – qHTS Assay for Activators of ClpP; purified B. subtilis ClpP, FRET peptide cleavage, 20 min; Potency, µM (highest dose often 57.5 µM); 340,000 tested, 1.9% active; active = well fitted falling curve with a large enough effect; inconclusive = small, poorly fitted or top-dose-only effect; inactive = no such curve, though single readings can be large or run the other way; also: the source files actives as falling curves though it sought activators and does not explain the sign; nearly all actives have a fitted effect of over 65% in size
Target sequence (P80244 whole entry, looked up): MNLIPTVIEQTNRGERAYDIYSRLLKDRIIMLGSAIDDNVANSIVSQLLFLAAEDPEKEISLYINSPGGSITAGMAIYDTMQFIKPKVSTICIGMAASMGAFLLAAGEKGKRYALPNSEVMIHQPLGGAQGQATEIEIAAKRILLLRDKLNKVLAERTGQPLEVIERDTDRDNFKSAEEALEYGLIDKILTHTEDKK
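Purified B. subtilis ClpP, 10 microg/mL final in Tris/HCl pH8 with KCl, BSA, glycerol and Tween-20, cleaved an Abz/nitrotyrosine-quenched decapeptide. Fluorescence (ex 320, em 430) was read at 0 and 20 min at room temperature. Delta was normalized to 5.8 microM ADEP and DMSO/no-enzyme controls.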
Of the large screens only hits and unclear results are named; the others gave an inactive call; ! = repeats disagree. Unless noted, calls follow the shape of the dose curve; as a rule, active = well fitted curve in the direction sought with a large enough effect; inconclusive = small, poorly fitted or top-dose-only effect, or another doubt; inactive = no such curve, though single readings can be large; an effect the other way counts as inactive or inconclusive.

CCc1ccc(N2C(=O)c3ccc4c5c(ccc(c35)C2=O)CC4)cc1	ClpP mod 25µM (no result: TDP1 inh)
C/C(=N\NC(=O)c1ccccc1O)c1cccs1	TDP1 cell noCPT 23µM (no result: ClpP mod)
Cc1ccc(N2CC(NC(=O)Cc3ccc(F)cc3)CC2=O)cc1 (stereo not given)	none
COc1cc2[nH]c(=O)c(C(=O)NCCCN3CCCCC3)c(O)c2cc1OC	DT40 TDP1 CPT inconclusive, TDP1 cell noCPT inconclusive, ClpP mod 3.5µM
COCCNC(=O)c1cc(Sc2ccc(F)cc2F)nc2ccccc12	none
Cc1nn(Cc2c(F)c(F)c(F)c(F)c2F)c(C)c1NC(=O)c1c([N+](=O)[O-])cnn1C	DT40 TDP1 CPT 13µM, TDP1 cell noCPT 12µM
CCOc1ccc2[nH]c(SCC(=O)OC)c([N+](=O)[O-])c2c1	DT40 TDP1 CPT 6.5µM, TDP1 cell noCPT 4.6µM
Cc1cccc(C)c1-n1nnnc1C1c2ccccc2C(=O)N1C1CC1 (stereo not given)	none (no result: TDP1 inh)
C/C(=N\NC(=O)c1cccc(S(=O)(=O)N2CCOCC2)c1)c1ccc(OCC(=O)N(C)C)cc1	none
N=c1n(CC(=O)c2ccc([N+](=O)[O-])cc2)c2ccccc2n1Cc1ccccc1Cl	DT40 TDP1 CPT 2.91µM, TDP1 cell noCPT 2.91µM
Cc1ccc(N(CC(=O)N2CCCCCC2)S(C)(=O)=O)cc1	none (no result: TDP1 inh)
CCC(=O)N1CCN(c2ccc(NC(=O)COc3ccccc3[N+](=O)[O-])cc2)CC1	DT40 TDP1 CPT 15µM, TDP1 cell noCPT 10µM
Cn1c(Sc2ccc(C(=O)O)cc2[N+](=O)[O-])nnc1-c1ccccc1	DT40 TDP1 CPT 21µM, TDP1 cell noCPT inconclusive (no result: ClpP mod)
Cc1cccc(NC(=O)Cc2csc(COc3cccc(C)c3)n2)c1	none
CN(C)c1ccc(CNC(=O)Cc2ccc(NC(=O)N3CCCCc4ccccc43)cc2)cc1	DT40 TDP1 CPT inconclusive, TDP1 cell noCPT 21µM
CCOC(=O)N1C2=NC(C(=O)OC)=C(C(=O)OC)[C@@H]3N(Cc4ccccc4)c4ccccc4[C@]23C[C@H]1C(=O)OC	DT40 TDP1 CPT 18µM, TDP1 cell noCPT inconclusive
COC(=O)c1ccc(-n2c(/C=C/c3cc(OC)c(OC)c(OC)c3)nc3cc(Cl)ccc3c2=O)cc1	DT40 TDP1 CPT 18.4µM, TDP1 cell noCPT 14.6µM
O=C(NCc1ccccc1Cl)c1cc(C(=O)C2CC2)c[nH]1	DT40 TDP1 CPT inconclusive
Cc1ccc(-c2ccc(=O)n(Cc3cccc(Br)c3)n2)cc1	none (no result: TDP1 inh, ClpP mod)
Cc1ccc2c(c1)C1(C=CC(=O)C=C1)CC(=O)N2C	none (no result: DT40 TDP1 CPT, TDP1 cell noCPT, ClpP mod)
Cc1ccc(N/C(N)=N/c2nc(CSc3ccccn3)cc(=O)[nH]2)c(C)c1	DT40 TDP1 CPT inconclusive, TDP1 cell noCPT 18µM (no result: ClpP mod)
COc1ccc([C@H]2CC(=O)C=C(c3c(OC)cccc3OC)C2)cc1	DT40 TDP1 CPT 2.9µM, TDP1 cell noCPT 2.1µM
Cc1cc(C)nc(SCc2nc3nc(C)cc(C)n3c2Br)n1	ClpP mod 28µM
C[C@H]1CN([C@@H](C)CO)C(=O)CCCn2nncc2CO[C@H]1CN(C)S(=O)(=O)c1ccccc1	none (no result: TDP1 inh)
CCOc1ccc(NC(=O)CN2C(=O)COc3ccc(S(=O)(=O)Nc4ccccc4)cc32)cc1	DT40 TDP1 CPT inconclusive, TDP1 cell noCPT inconclusive
N#Cc1ccccc1NC(=O)Nc1cccc(Cl)c1	ClpP mod 28µM
O=C1CCC/C1=c1\s/c(=C\c2cccnc2)c(=O)n1-c1ccccc1	DT40 TDP1 CPT inconclusive, TDP1 cell noCPT 16µM
Cc1cc(C(=O)COC(=O)c2ccc(O)cc2O)c(C)n1-c1ccccc1	DT40 TDP1 CPT 21µM, TDP1 cell noCPT 21µM
COc1cccc2[nH]c(C(=O)NCc3ccccc3)cc12	none (no result: TDP1 inh)
N#Cc1c(-c2ccccc2)cc(-c2ccc3c(c2)OCO3)[nH]c1=O	ClpP mod 18µM
O=C(NCCC1=CCCCC1)c1[nH]c(C(F)(F)F)nc1-c1ccccc1	DT40 TDP1 CPT 16µM, TDP1 cell noCPT inconclusive (no result: TDP1 inh)
NC(=O)NO	none

Assay outcomes deposited in PubChem BioAssay by National Center for Advancing Translational Sciences (NCATS).
